Experimental data reported in PubChem BioAssay AID1159580 (chemical genetic matrix, 2015).
Where “and” joins values, the source holds several entries; their conditions need not be identical. Equal values may be shown once. Hit rate of the full screen: of about 5,500 compounds, about 2,000 (36%) were called active. Inconclusive results (about 18%) are left out. Rule as the data show it: active = normalized growth mostly below about 0.91 (no sharp cut-off); inconclusive = no clear call, values can overlap the other calls; inactive = mostly above about 0.92. This is one part of the list. Some compounds were tested as several samples or in several runs, with calls that do not always agree.

Test: chemical genetic growth profiling, strain panel (AID 1159580);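 also: tested at 20 µM; growth read once vehicle control cultures reached saturation at 30 °C; 1 = growth at the plate median or of vehicle wells; lower values mean less growth of the strain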
Details: S. cerevisiae deletion strains, growth OD

**Q.** Which normalized growth (locus YAL013W, strain DEP1, stronger effect = lower value) does the source give for CN1CCN(CCCN2c3ccccc3Sc3ccc(C(F)(F)F)cc32)CC1 here?
**A.** 0.065 (active) and 0.82 (active)

**Q.** What about the normalized growth (locus YAL021C, strain ccr4, stronger effect = lower value) of the same compound?
**A.** 0.0696 (active)

**Q.** And the normalized growth (locus YAL026C, strain drs2, stronger effect = lower value)?
**A.** 0.0611 (active)

**Q.** And the normalized growth (locus YAL030W, strain snc1, stronger effect = lower value)?
**A.** 0.0651 (active)

**Q.** And the normalized growth (locus YAL040C, strain CLN3, stronger effect = lower value)?
**A.** 0.989 (inactive)

**Q.** What about the normalized growth (locus YBL061C, strain skt5, stronger effect = lower value) of the same compound?
**A.** 0.0653 (active)

**Q.** What about the normalized growth (locus YBR009C, strain hhf1, stronger effect = lower value) of the same compound?
**A.** 0.0647 (active)

**Q.** What about the normalized growth (locus YBR021W, strain FUR4, stronger effect = lower value) of the same compound?
**A.** 0.102 (active)

**Q.** What about the normalized growth (locus YBR023C, strain chs3, stronger effect = lower value) of the same compound?
**A.** 0.0673 (active)

**Q.** What about the normalized growth (locus YBR171W, strain sec66, stronger effect = lower value) of the same compound?
**A.** 0.0984 (active)

**Q.** And the normalized growth (locus YBR229C, strain ROT2, stronger effect = lower value)?
**A.** 0.0712 (active)

**Q.** And the normalized growth (locus YBR231C, strain swc5, stronger effect = lower value)?
**A.** 0.0679 (active)

**Q.** What about the normalized growth (locus YBR279W, strain paf1, stronger effect = lower value) of the same compound?
**A.** 0.0731 (active)

**Q.** And the normalized growth (locus YCL011C, strain gbp2, stronger effect = lower value)?
**A.** 0.0652 (active)

**Q.** And the normalized growth (locus YCL016C, strain dcc1, stronger effect = lower value)?
**A.** 0.0786 (active)

**Q.** What about the normalized growth (locus YCL029C, strain bik1, stronger effect = lower value) of the same compound?
**A.** 0.0752 (active)

**Q.** What about the normalized growth (locus YCL061C, strain MRC1 (second series), stronger effect = lower value) of the same compound?
**A.** 0.969 (inactive)

**Q.** And the normalized growth (locus YCL061C, strain MRC1, stronger effect = lower value)?
**A.** 0.0741 (active)

**Q.** And the normalized growth (locus YCL069W, strain vba3, stronger effect = lower value)?
**A.** 0.0697 (active)

**Q.** And the normalized growth (locus YCR088W, strain abp1, stronger effect = lower value)?
**A.** 0.0705 (active)

**Q.** And the normalized growth (locus YDL005C, strain med2, stronger effect = lower value)?
**A.** 0.412 (active)

**Q.** And the normalized growth (locus YDL035C, strain GPR1, stronger effect = lower value)?
**A.** 0.061 (active)

**Q.** And the normalized growth (locus YDL040C, strain nat1, stronger effect = lower value)?
**A.** 0.0906 (active)

**Q.** And the normalized growth (locus YDL074C, strain BRE1, stronger effect = lower value)?
**A.** 0.0975 (active)

**Q.** What about the normalized growth (locus YDL101C, strain DUN1, stronger effect = lower value) of the same compound?
**A.** 0.0711 (active)

**Q.** What about the normalized growth (locus YDL134C, strain PPH21, stronger effect = lower value) of the same compound?
**A.** 0.0567 (active)

**Q.** And the normalized growth (locus YDL185W, strain tfp1, stronger effect = lower value)?
**A.** 0.936 (inactive)

**Q.** And the normalized growth (locus YDL192W, strain arf1, stronger effect = lower value)?
**A.** 0.0649 (active)

**Q.** What about the normalized growth (locus YDR001C, strain nth1, stronger effect = lower value) of the same compound?
**A.** 0.0725 (active)

**Q.** What about the normalized growth (locus YDR069C, strain doa4, stronger effect = lower value) of the same compound?
**A.** 0.0695 (active)

**Q.** And the normalized growth (locus YDR101C, strain arx1, stronger effect = lower value)?
**A.** 0.0878 (active)

**Q.** And the normalized growth (locus YDR137W, strain rgp1, stronger effect = lower value)?
**A.** 0.261 (active)

**Q.** And the normalized growth (locus YDR150W, strain NUM1, stronger effect = lower value)?
**A.** 0.0679 (active)

**Q.** And the normalized growth (locus YDR159W, strain sac3, stronger effect = lower value)?
**A.** 0.0958 (active)

**Q.** And the normalized growth (locus YDR162C, strain NBP2, stronger effect = lower value)?
**A.** 0.0537 (active)

**Q.** What about the normalized growth (locus YDR195W, strain ref2) of the same compound?
**A.** 0.141 (active)

**Q.** And the normalized growth (locus YDR297W, strain sur2, stronger effect = lower value)?
**A.** 0.0695 (active)

**Q.** What about the normalized growth (locus YDR318W, strain mcm21, stronger effect = lower value) of the same compound?
**A.** 0.0756 (active)

**Q.** What about the normalized growth (locus YDR334W, strain swr1, stronger effect = lower value) of the same compound?
**A.** 0.0668 (active)

**Q.** What about the normalized growth (locus YDR335W, strain msn5, stronger effect = lower value) of the same compound?
**A.** 0.0678 (active)

**Q.** What about the normalized growth (locus YDR363W, strain ESC2, stronger effect = lower value) of the same compound?
**A.** 0.87 (active)

**Q.** And the normalized growth (locus YDR388W, stronger effect = lower value)?
**A.** 0.0596 (active)

**Q.** What about the normalized growth (locus YDR392W, strain spt3, stronger effect = lower value) of the same compound?
**A.** 0.0857 (active)

**Q.** What about the normalized growth (locus YDR502C, strain sam2, stronger effect = lower value) of the same compound?
**A.** 0.0724 (active)

**Q.** And the normalized growth (locus YEL003W, strain gim4, stronger effect = lower value)?
**A.** 0.0619 (active)

**Q.** And the normalized growth (locus YEL037C, strain rad23, stronger effect = lower value)?
**A.** 0.0674 (active)

**Q.** And the normalized growth (locus YEL061C, strain CIN8 (second series), stronger effect = lower value)?
**A.** 0.0766 (active)

**Q.** And the normalized growth (locus YEL061C, strain CIN8, stronger effect = lower value)?
**A.** 0.0589 (active)

**Q.** And the normalized growth (locus YER002W, strain NOP16, stronger effect = lower value)?
**A.** 1.07 (inactive)

**Q.** And the normalized growth (locus YER015W, strain faa2, stronger effect = lower value)?
**A.** 0.0802 (active)

**Q.** What about the normalized growth (locus YER016W, strain bim1, stronger effect = lower value) of the same compound?
**A.** 0.0723 (active)

**Q.** What about the normalized growth (locus YER110C, stronger effect = lower value) of the same compound?
**A.** 0.293 (active)

**Q.** And the normalized growth (locus YER111C, strain swi4, stronger effect = lower value)?
**A.** 0.36 (active)

**Q.** And the normalized growth (locus YER155C, strain BEM2 (second series), stronger effect = lower value)?
**A.** 1.01 (inactive)

**Q.** What about the normalized growth (locus YER155C, strain BEM2, stronger effect = lower value) of the same compound?
**A.** 0.12 (active)

**Q.** What about the normalized growth (locus YER167W, strain BCK2, stronger effect = lower value) of the same compound?
**A.** 0.0606 (active)

**Q.** And the normalized growth (locus YFR010W, strain ubp6, stronger effect = lower value)?
**A.** 0.0817 (active)

**Q.** What about the normalized growth (locus YGL078C, strain dbp3, stronger effect = lower value) of the same compound?
**A.** 0.978 (inactive)

**Q.** And the normalized growth (locus YGL086W, strain mad1, stronger effect = lower value)?
**A.** 0.0657 (active)

**Q.** What about the normalized growth (locus YGL167C, strain pmr1, stronger effect = lower value) of the same compound?
**A.** 0.0948 (active)

**Q.** And the normalized growth (locus YGL173C, strain kem1, stronger effect = lower value)?
**A.** 0.216 (active)

**Q.** What about the normalized growth (locus YGL227W, strain vid30, stronger effect = lower value) of the same compound?
**A.** 0.0831 (active)

**Q.** And the normalized growth (locus YGL240W, strain doc1, stronger effect = lower value)?
**A.** 0.554 (active)

**Q.** And the normalized growth (locus YGL248W, strain PDE1, stronger effect = lower value)?
**A.** 0.0581 (active)

**Q.** What about the normalized growth (locus YGL253W, strain hxk2, stronger effect = lower value) of the same compound?
**A.** 0.0605 (active)

**Q.** And the normalized growth (locus YGR078C, strain PAC10, stronger effect = lower value)?
**A.** 0.0702 (active) and 0.956 (inactive)

**Q.** What about the normalized growth (locus YGR135W, strain pre9, stronger effect = lower value) of the same compound?
**A.** 0.0937 (active)

**Q.** What about the normalized growth (locus YGR229C, strain SMI1, stronger effect = lower value) of the same compound?
**A.** 0.0673 (active) and 0.0769 (active)

**Q.** And the normalized growth (locus YGR252W, strain gcn5, stronger effect = lower value)?
**A.** 0.138 (active)

**Q.** What about the normalized growth (locus YHR013C, strain ard1, stronger effect = lower value) of the same compound?
**A.** 0.169 (active)

**Q.** What about the normalized growth (locus YHR027C, strain rpn1, stronger effect = lower value) of the same compound?
**A.** 0.0682 (active)

**Q.** And the normalized growth (locus YHR030C, strain SLT2, stronger effect = lower value)?
**A.** 0.0545 (active) and 0.948 (inactive)

**Q.** What about the normalized growth (locus YHR079C, strain IRE1 (second series), stronger effect = lower value) of the same compound?
**A.** 0.0763 (active)

**Q.** What about the normalized growth (locus YHR079C, strain IRE1, stronger effect = lower value) of the same compound?
**A.** 0.961 (inactive)

**Q.** And the normalized growth (locus YHR094C, strain hxt1, stronger effect = lower value)?
**A.** 0.0748 (active)

**Q.** And the normalized growth (locus YHR129C, strain ARP1, stronger effect = lower value)?
**A.** 0.0646 (active)

**Q.** What about the normalized growth (locus YHR142W, strain chs7, stronger effect = lower value) of the same compound?
**A.** 0.0848 (active)

**Q.** What about the normalized growth (locus YHR200W, strain rpn10, stronger effect = lower value) of the same compound?
**A.** 0.0811 (active)

**Q.** And the normalized growth (locus YIL066C, strain RNR3, stronger effect = lower value)?
**A.** 0.0614 (active)

**Q.** And the normalized growth (locus YIL073C, strain SPO22, stronger effect = lower value)?
**A.** 0.113 (active)

**Q.** And the normalized growth (locus YIL125W, strain kgd1, stronger effect = lower value)?
**A.** 0.982 (inactive)

**Q.** And the normalized growth (locus YIR030C, strain dcg1, stronger effect = lower value)?
**A.** 0.0766 (active)

**Q.** And the normalized growth (locus YJL092W, strain hpr5, stronger effect = lower value)?
**A.** 0.0707 (active)

**Q.** And the normalized growth (locus YJL095W, strain BCK1 (second series), stronger effect = lower value)?
**A.** 0.0585 (active)

**Q.** And the normalized growth (locus YJL095W, strain BCK1, stronger effect = lower value)?
**A.** 0.0646 (active) and 0.977 (inactive)

**Q.** What about the normalized growth (locus YJL115W, strain asf1, stronger effect = lower value) of the same compound?
**A.** 0.0851 (active)

**Q.** What about the normalized growth (locus YJL129C, strain trk1, stronger effect = lower value) of the same compound?
**A.** 0.0827 (active)

**Q.** What about the normalized growth (locus YJL134W, strain LCB3, stronger effect = lower value) of the same compound?
**A.** 0.108 (active)

**Q.** What about the normalized growth (locus YJL154C, strain vps35, stronger effect = lower value) of the same compound?
**A.** 0.0623 (active)

**Q.** And the normalized growth (locus YJL164C, strain tpk1, stronger effect = lower value)?
**A.** 0.0715 (active)

**Q.** What about the normalized growth (locus YJL166W, strain qcr8, stronger effect = lower value) of the same compound?
**A.** 0.0701 (active)

**Q.** What about the normalized growth (locus YJL168C, strain set2, stronger effect = lower value) of the same compound?
**A.** 0.0656 (active)

**Q.** And the normalized growth (locus YJL187C, strain SWE1 (second series), stronger effect = lower value)?
**A.** 0.0593 (active)

**Q.** And the normalized growth (locus YJL187C, strain SWE1, stronger effect = lower value)?
**A.** 0.0715 (active)

**Q.** What about the normalized growth (locus YJR043C, strain POL32, stronger effect = lower value) of the same compound?
**A.** 0.0718 (active)

**Q.** And the normalized growth (locus YJR066W, strain TOR1, stronger effect = lower value)?
**A.** 0.915 (inactive)
